Most compounds without a hit are left out; they make up all but 7.5% or so of the library.
ELG1 genotoxic = genotoxicity induction in ELG1-luciferase HEK293T cells. HEK293T ELG1-luciferase reporter, luminescence, 16 h. 330,000 tested, 1.3% active. Potency, µM (top dose mostly 46 µM), for inactives: at the top dose activity change, positive = activation, most hits filed as activators; further: % of control where 0% means no effect; nearly all actives have a fitted effect of over 60% in size
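HEK293T cells expressing luciferase-tagged ELG1 were exposed to compound or DMSO vehicle for 16 hr at 37 °C and 5% CO2. Luciferase activity was then measured with ONE-Glo after 30 min at room temperature.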
SMN2 splice up = enhancers of SMN2 splice variant expression | HEK293 SMN2-luciferase splicing reporter, luminescence, 30-36 h | Potency, µM (top dose mostly 46.1 µM), for inactives: at the top dose activity change, positive = activation, hits mostly activators | 210,000 tested, 2.8% active | AID 1458; further: % of control where 0% means no effect; nearly all actives have a fitted effect of over 55% in size
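qHTS luciferase splicing reporter: luminescence rises when SMN2 exon 7 is included in transfected HEK293 cells. Compound exposure lasted 30-36 h at 37C, with 4.5 mM final sodium butyrate as control, followed by a ONE-Glo read.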
Rab9 promoter act = Rab9 promoter activation. Huh7 Rab9 promoter-luciferase reporter, luminescence, 24 h. Potency, µM (series often up to 9.22 µM), for the others: top-dose activation, negative = inhibition, hits mostly activators. 320,000 tested, 2.8% active. AID 485297; further: % of control where 0% means no effect; nearly all actives have a fitted effect of over 60% in size
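Using Huh7 cells stably transfected with Rab9 promoter–luciferase, compounds were incubated 24 h at 37 °C, 5% CO2; luciferase luminescence was read 10 min after reagent addition.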
NPC1 promoter act = activators of NPC1 promoter; Huh7 NPC1 promoter luciferase reporter, 24 h; 320,000 tested, 2.4% active; Potency, µM (highest dose often 9.22 µM), for the others: at the top dose activation, most hits filed as activators; AID 485313; further: % of control where 0% means no effect; nearly all actives have a fitted effect of over 60% in size
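Readout is luciferase luminescence, reflecting NPC1 promoter activation in stably transfected Huh7 cells after 24 h compound exposure at 37 °C in reduced-serum medium with 10% FBS.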
FLuc modulator = firefly luciferase modulation, counter-screen for miR-21 project; purified FLuc, Km substrates, luminescence inhibition; 360,000 tested, 6.9% active; Potency, µM (top dose mostly 57.5 µM), for inactives: at the top dose activity change, negative = inhibition, usual class: inhibitors; P08659;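 further: plate controls were vehicle for no effect and reference inhibitor for full effect; nearly all actives have a fitted effect of over 55% in size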
Target sequence (P08659 whole entry, looked up): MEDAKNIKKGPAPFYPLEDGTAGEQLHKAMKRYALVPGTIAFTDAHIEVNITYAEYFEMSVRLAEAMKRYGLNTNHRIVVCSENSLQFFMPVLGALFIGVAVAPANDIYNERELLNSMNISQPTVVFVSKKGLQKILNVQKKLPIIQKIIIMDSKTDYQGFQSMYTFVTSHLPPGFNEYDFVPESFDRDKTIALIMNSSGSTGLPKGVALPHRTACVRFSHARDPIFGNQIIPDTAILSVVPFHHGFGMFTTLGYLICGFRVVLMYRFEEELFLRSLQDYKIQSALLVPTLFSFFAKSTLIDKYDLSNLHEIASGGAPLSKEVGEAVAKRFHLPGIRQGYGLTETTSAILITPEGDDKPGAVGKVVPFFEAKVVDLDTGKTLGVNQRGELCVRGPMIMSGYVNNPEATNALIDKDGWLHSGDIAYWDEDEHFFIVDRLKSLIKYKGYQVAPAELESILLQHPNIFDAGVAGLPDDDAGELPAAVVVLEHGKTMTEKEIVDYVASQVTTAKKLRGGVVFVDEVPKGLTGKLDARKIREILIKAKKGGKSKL
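Purified P. pyralis luciferase, 10 nM final, with Km-level 10 uM D-luciferin and 10 uM ATP in 50 mM Tris acetate pH 7.5, 10 mM Mg acetate, 0.01% Tween-20, 0.05% BSA; 6-point qHTS titration about 60 µM downward; luminescence read.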
Numbers without * were called inactive; ? = inconclusive; . = not tested or not shown; [ ] = remark or other dose. The call rests on the fitted dose curve; in most records, active means well fitted curve in the direction sought with a large enough effect; inconclusive means small, poorly fitted or top-dose-only effect, or another doubt; inactive means no such curve, though single readings can be large; an effect the other way counts as inactive or inconclusive. Potency means the concentration at half of the fitted maximal effect.

SMILES | ELG1 genotoxic | SMN2 splice up | Rab9 promoter act | NPC1 promoter act | FLuc modulator
CC(=O)c1ccc(NC(=O)C(Cc2ccccc2)NS(=O)(=O)c2ccc3c(c2)CCC(=O)N3)cc1 (centres undefined) | . | 10% | . | . | -2%
O=C1C(Cl)=C(NCC2CCCO2)C(=O)N1CCc1ccccc1 (centres undefined) | ? | 13µM* | ? | ? | 15µM*
Oc1ccccc1-c1nnc(COc2ccccc2)o1 | ? | -4% | 4% | 8% | 15µM*
Cc1ccc(-n2ncc3c(NC(C)c4ccccc4)ncnc32)cc1 (centres undefined) | . | . | . | . | 6µM*
COc1ccc(NC(=O)c2cccc(NC(=O)c3ccccc3)c2)cc1 | 4% | . | ? | ? | ?
Cc1cc(C)n(-c2ccc(C(=O)Nc3ccc4c(c3)OCO4)cc2)n1 | ? | ? | ? | ? | 13µM*
COc1cc(/C=C(/C(=O)c2cccs2)c2nc3ccccc3[nH]2)cc(OC)c1O | -20% | -77% | 14% | 13% | 2.4µM*
CCCCOC(=O)CCn1[nH]c(=O)c2ccccc2c1=O | 0% | 1% | -1% | -1% | 7%
O=C(C(c1ccccc1)c1ccccc1)N1CCN(Cc2ccc(Br)cc2)CC1 | -16% | -27% | -4% | -2% | 1%
COc1ccc(NC(=O)c2sc3nc4n(c(=O)c3c2C)CCC4)c(OC)c1 | . | . | . | . | -10%
CC(=O)c1ccc(NC(=O)C2=CC(c3ccco3)=NS(=O)(=O)N2C)cc1 | 5% | . | 3% | -5% | 7%
O=C(NC(=S)N1CCN(c2ccccc2)CC1)c1ccco1 | 0% | . | . | . | .
CCOC(=O)N1CCN(Cc2nc3cc(NC(=O)c4ccco4)ccc3n2CC)CC1 | 0% | . | 26% | ? | 3%
CC1(C)CC(=O)c2c(O)cc(OCC(=O)N3CCN(c4ccc(F)cc4)CC3)cc2O1 | -13% | . | 4% | -3% | 21µM*
CC(/C=N/NC(=O)c1cccnc1)=C\c1ccccc1 | ? | . | ? | ? | 13µM*
CCC(=O)Nc1ccc(Br)cn1 | -3% | . | -8% | -3% | 2%
CN(C)c1ccc(/C=C(\C#N)C(=O)c2ccccc2)cc1 | 7% | . | 0% | -3% | 0.43µM*
COc1ccc(CC(=O)Nc2cc(-c3nc4cccnc4s3)ccc2C)cc1 | . | . | . | . | 0.67µM*
Cc1nc(C)c(-c2csc(Nc3cccnc3)n2)s1 | ? | ? | 16% | 11% | 12µM*
CCOc1cc(C2NN=C(c3ccccc3)S2)ccc1OCc1ccccc1Cl (centres undefined) | ? | 158% | ? | ? | 7.6µM*
CCCC(=O)N(C)c1nnc(-c2ccc(OC)cc2)s1 | ? | 10% | 4µM* | 27% | 7.6µM*
CCCCCC(=O)c1c(C)[nH]c(C(=O)OCC)c1C | 0% | -1% | 6% | 5% | ?
COC(=O)c1sccc1NC(=O)Nc1ccc(C)cc1 | ? | . | -1% | 1% | 1.7µM*
O=C(CSc1nnc(-c2ccccc2Cl)o1)Nc1ccccn1 | ? | . | 0.56µM* | ? | -16%
O=C(O)Cc1ccc2sc(-c3ccccc3)nc2c1 | 8% | 21% | 21% | 14% | 19µM*
SMILES | ELG1 genotoxic | SMN2 splice up | Rab9 promoter act | NPC1 promoter act | FLuc modulator
COC(=O)c1ccc(COc2ccccc2/C=C(\C#N)C(=O)NC(C)C)cc1 | 15% | -5% | -1% | -1% | 1%
O=C(/C=C/c1ccccc1)N1CCC(N2CCC(C(=O)N3CCOCC3)CC2)CC1 | 0% | . | -21% | -4% | -5%
CCN(C(=O)c1ccco1)c1nnc(-c2cccnc2)s1 | ? | . | ? | ? | 13µM*
O=S(=O)(NCC1COc2ccccc2O1)c1ccccc1F (centres undefined) | 0% | . | . | . | .
CC(=O)N1CCN(c2ccc(NCc3ccc(C)s3)cc2)CC1 | -3% | -13% | 6% | 13% | -11%
CNC(=O)C1(CC(C)C)C=CCN1C(=O)c1ccccc1 (centres undefined) | . | 3% | . | . | .
CCc1cccc2c(C(=O)COC(=O)c3nn(C)c(=O)c4ccccc34)c[nH]c12 | -19% | -3% | -1% | -2% | 13µM*
COc1cc(OC)cc(-c2c(-c3cccs3)c3cc(-c4ccc(N(C)C)nc4)ccc3n2C)c1 | 3% | . | -6% | -7% | -11%
OCC1(Cc2ccc(Cl)cc2)CCN(CCCc2ccccc2)CC1 | -7% | -18% | -3% | -2% | 0%
COc1cc(/C=C/C(=O)OCC(=O)N2CCC(C)CC2)ccc1OCC#N | 0% | . | -1% | -2% | 2%
CCCCN(CCCC)C(=S)N/N=C/c1c(C)[nH]n(-c2ccccc2)c1=O | -7% | -75% | -9% | -8% | -3%
Cc1ccc2nc(-c3ccccn3)[nH]c2c1 | ? | . | 0.35µM* | ? | 1.3µM*
O=C(Nc1ccccc1)c1cccc(N2CCCC2=O)c1 | 10µM* | ? | ? | ? | ?
COc1ccc(NC(=O)c2ccc3c(c2)OCO3)cc1Cl | ? | 14µM* | 1.4µM* | 0.89µM* | 1.9µM*
COc1ccc(C(=O)Nc2ccc(NC(=O)c3cccs3)cn2)cc1 | ? | . | 4% | 10% | -16%
O=C(Nc1ccc2c(c1)OCCO2)c1ccc(Br)s1 | 1.5µM* | 1.1µM* | 1.6µM* | 3.5µM* | 0.67µM*
CCOC(=O)c1ccc(NC(=O)c2cn(-c3ccccc3)nc2-c2ccc(Br)cc2)cc1 | . | -5% | . | . | 4%
COc1cc(/C=N/Nc2nc3ccccc3s2)ccc1OC(=O)c1ccccc1F | 6.5µM* | ? | ? | 24% | ?
Cc1cccc(OCC(=O)N/N=C/c2ccc(N(C)C)cc2)c1 | 2% | 1% | -3% | -3% | ?
O=C(O)Cn1cc(/C=N/NC(=O)c2cc3cc(Br)ccc3o2)c2ccccc21 | 1% | . | 1% | 1% | 12µM*
Cc1cc(N2CCOCC2)nc2ccc(NC(=S)NCCC(C)C)cc12 | -2% | . | 3% | 7% | -6%
CC(C)(C)C1CCc2[nH]c3ccccc3c(=O)c2C1 (centres undefined) | ? | -6% | 10% | 20% | 6µM*
O=C(Nc1ccc2c(c1)OCO2)C(=O)c1c[nH]c2ccccc12 | 1.8µM* | . | 0.71µM* | 0.4µM* | 0.67µM*
Cc1ccc(/C=N/Nc2nc(C)cc(C)n2)cc1 | 4% | . | -2% | 1% | ?
CCOC(=O)c1ccccc1NC(=O)c1cn(CC)c2nc(C)ccc2c1=O | ? | -42% | 0.79µM* | 1µM* | 3.4µM*
c1ccc2[nH]c(CSc3nc4ccccc4s3)nc2c1 | 8% | -31% | 23% | 29% | 15µM*
Cc1sc2ncnc(SCC(=O)N3CCCC3=O)c2c1C | 5% | -1% | 6% | 1% | ?
c1csc(-c2nc(N3CCCCC3)no2)c1 | 15µM* | . | 1.6µM* | 2.2µM* | 6.7µM*
Cc1ccccc1Nc1c(-c2ccncc2)nc2ccc(Br)cn12 | -5% | 13µM* | 2% | 0% | 3%
